# The panel holds about 83,000 compounds, 20% with a hit somewhere; the sample as a whole holds those more often.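 96-well plates, one dose, 48 hours. Percent growth reported; active if below 10.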 Activity calls are given as the source filed them.
# System: HL-60(TB) leukemia
# Experiment: NCI-60 one-dose screen, 48 h (100 = growth as untreated, 0 = no growth, -100 = all killed)
# Conditions: 10 µM unless noted
row,SMILES,growth
1,COc1ccc(/C=C2/CN(C(=O)c3ccccc3F)C/C(=C\c3ccc(OC)cc3)C2=O)cc1,51.4% (inactive)
2,CC(C)CNc1nc(N=[N+]=[N-])nc(NCC(C)C)n1,48.9% [100 µM] (inactive)
3,Cc1ccc(S(=O)(=O)Nc2cccc3[nH]c(C(F)(F)F)nc23)cc1,0.648% (active)
4,OCC1OC(n2ccc3c2ncn2ncnc32)C(O)C1O (stereo unspecified),-14.4% (active)
5,CC(C)C1=NOC(=O)C1=Cc1cn(-c2ccccc2)nc1-c1ccc(Cl)cc1,-44.5% (active)
6,CN(C)c1ccc(/C=C2/C=C(c3ccccc3)OC2=O)cc1,4.38% (active)
7,CS(=O)(=O)CCNCc1ccc(-c2ccc3ncnc(Nc4ccc(OCc5cccc(F)c5)c(Cl)c4)c3c2)o1,20.3% (inactive)
8,Cc1ccc(/C=C2/C(=O)N(C)c3ccc(S(=O)(=O)Nc4ccc(C(C)(C)C)cc4)cc32)s1,97% (inactive)
9,COc1ccc2c(c1)CC[C@@H]1[C@@H]2CC[C@]2(C)C3C(=CCC4C(=O)N(c5ccccc5)C(=O)C43)C[C@@H]12 (stereo partly specified),81.6% (inactive)
10,O=C1Nc2cc(-c3cccc(O)c3)ccc2/C1=C/c1ccc[nH]1,6.76% (active)
11,CCCCC(=O)OC1CCCCC1C (stereo unspecified),117% (inactive)
12,CCCCCN(CCCCC)C(C)C(O)c1ccc2cc(Cl)c3ccccc3c2c1 (stereo unspecified),105% (inactive)
13,c1ccc2c(c1)Cc1ccccc1N2CCN1CCCCC1,85.1% (inactive)
14,COC(=O)[C@]12CC[C@@H](C(C)=O)[C@@H]1[C@H]1CC[C@@H]3[C@@]4(C)C/C(=C/c5cccnc5)C(=O)C(C)(C)[C@@H]4CC[C@@]3(C)[C@]1(C)CC2,-2.67% (active)
15,CN(C)CCCn1c2c(c3ccc(-c4ccn[nH]4)cc3c1=O)C(=O)c1ccccc1-2,-7.99% (active)
16,Cc1ncc(C(=O)Nc2ccc(CN3CCN(C)CC3)c(C(F)(F)F)c2)cc1C#Cc1cnc(N)c2ncccc12,6.76% (active)
17,Cc1cc(-c2ccc(N=Nc3c(S(=O)(=O)O)cc4cc(S(=O)(=O)O)cc(N)c4c3O)c(C)c2)ccc1N=Nc1cc(S(=O)(=O)O)c2ccccc2c1O,98.7% (inactive)
18,CC(=O)c1cc(C(=O)c2ccc3c(c2)Sc2ccccc2N3)c2cc(C)ccn12,2.96% (active)
19,O=C1/C(=C/c2cccc([N+](=O)[O-])c2)COc2ccc(O)cc21,15.3% (inactive)
20,COC(=O)c1c2c(c(C)[n+]([O-])c1C)C(=O)C(NCc1ccc(Br)cc1)=CC2=O,-19.9% (active)
21,Cc1ccc(N2C(=O)CCC2=O)cc1,104% (inactive)
22,O=C(Nc1ccc(F)cc1)c1cc2ccccc2cc1O,71.2% (inactive)
23,CC(=O)OC(C)COc1ccc(-c2ccccc2)cc1 (stereo unspecified),104% (inactive)
24,CC1(C)CC[C@]2(C(=O)N3CCOCC3)CC[C@]3(C)C(=CC[C@@H]4[C@@]5(C)CC[C@H](OC(=O)c6cccnc6)C(C)(C)[C@@H]5CC[C@]43C)[C@@H]2C1,45.4% (inactive)
25,CCOC(=O)C(=CNc1ccccc1[N+](=O)[O-])C(=O)OCC,90.8% (inactive)
26,O=c1nc(-c2ccccc2)c2cc(-c3ccc(N4CCOCC4)cc3)ccc2[nH]1,63.5% (inactive)
